Test results taken from article PMC5540273 (PLoS ONE, 2017).

What was measured:
Conditions in all cases: concentration: 1 μM, replicates: in singlicate; n = 1
CAMK2G = tested on: CAMK2G
CAMK4 = tested on: CAMK4
CAMKK1 = tested on: CAMKK1
CAMKK2 = tested on: CAMKK2
CASK = tested on: CASK
CDC2L1 = tested on: T1, CDC2L1
T1 construct: gene CDK11B

CDC2L2 = tested on: CDC2L2
CDC2L5 = tested on: T2, CDC2L5
T2 construct: gene CDK13

CDK11 = tested on: T3, CDK11
T3 construct: gene CDK19

CDK2 = tested on: CDK2
CDK3 = tested on: CDK3
CDK4-cyclinD1 = tested on: CDK4-cyclinD1
CDK4-cyclinD3 = tested on: CDK4-cyclinD3
CDK4 = tested on: CDK4
CDK5 = tested on: CDK5
CDK7 = tested on: CDK7
CDK8 = tested on: CDK8
CDK9 = tested on: CDK9
CDKL1 = tested on: CDKL1
CDKL2 = tested on: CDKL2
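Further: KINOMEscan kinase panel screen.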

Structure (SMILES)	%Inh (CAMK2G)	%Inh (CAMK4)	%Inh (CAMKK1)	%Inh (CAMKK2)	%Inh (CASK)	%Inh (CDC2L1)	%Inh (CDC2L2)	%Inh (CDC2L5)	%Inh (CDK11)	%Inh (CDK2)	%Inh (CDK3)	%Inh (CDK4-cyclinD1)	%Inh (CDK4-cyclinD3)	%Inh (CDK4)	%Inh (CDK5)	%Inh (CDK7)	%Inh (CDK8)	%Inh (CDK9)	%Inh (CDKL1)	%Inh (CDKL2)
CCC(=O)c1c(-c2ccccc2)c2cc(Cl)ccc2c(=O)n1Cc1cc(S(C)(=O)=O)n(CC(N)=O)n1	0%	0%	0%	0%	0%	0%	6%	0%	0%	0%	0%	0%	0%	0%	0%	2%	0%	0%	23%	0%
CCS(=O)(=O)c1ccc(OC)c(Nc2ncc(-c3ccc(F)cc3)o2)c1.Cl [GW591947]	21%	0%	1%	12%	3%	0%	0%	0%	19%	0%	0%	0%	0%	14%	0%	0%	19%	0%	14%	29%
COC(=O)c1c(-c2ccccc2)c2cc(Br)ccc2c(=O)n1Cc1ccc(NC(=O)CCC(=O)O)cc1	8%	0%	0%	0%	0%	16%	0%	13%	7%	4%	5%	0%	0%	8%	0%	5%	0%	0%	1%	0%
COC(=O)c1c(-c2ccccc2)c2cc(Br)ccc2c(=O)n1Cc1ccc(S(C)(=O)=O)cc1	21%	0%	10%	30%	0%	11%	0%	14%	24%	6%	0%	0%	5%	0%	15%	29%	0%	3%	0%	0%
COc1cccc(-n2cnc3c(N)ncnc32)c1 [SKF-97416]	8%	4%	4%	6%	20%	0%	2%	36%	1%	4%	17%	37%	0%	31%	0%	33%	0%	0%	13%	8%
Nc1ncnc2c1ncn2-c1cccc2ccccc12 [SKF-97184]	0%	38%	0%	0%	22%	0%	11%	26%	23%	0%	0%	0%	0%	13%	0%	22%	38%	1%	33%	0%
Cc1cccc(-c2nc(Nc3ccc4c(cnn4C)c3)c3ccccc3n2)n1 [GW876731]	0%	0%	2%	0%	0%	0%	6%	0%	10%	6%	0%	0%	0%	1%	0%	11%	0%	0%	0%	23%
CCC(=O)c1c(-c2ccccc2)c2cc(Cl)ccc2c(=O)n1Cc1cc(C(=O)NC2CC2)n(C)n1	6%	0%	2%	15%	0%	4%	0%	0%	3%	0%	0%	3%	0%	0%	0%	12%	14%	11%	0%	3%
Cc1nnc(-c2ccc(C)c(-c3ccc(C(=O)O)cc3)c2)o1 [GW608005]	3%	0%	7%	0%	1%	0%	0%	0%	0%	0%	0%	0%	0%	29%	0%	0%	21%	0%	0%	6%
O=C(NCc1cccs1)c1cc(C(=O)c2c(Cl)cccc2Cl)c[nH]1 [GW823670]	0%	15%	0%	0%	5%	0%	0%	0%	14%	0%	15%	0%	0%	0%	0%	0%	16%	0%	8%	0%
Nc1ncnc2c1ncn2-c1ccc(Cl)cc1 [AH2635]	13%	0%	0%	10%	0%	0%	28%	0%	0%	0%	0%	0%	0%	42%	0%	0%	33%	0%	0%	6%
Cc1nc(N(C)[C@H]2CN(C(=O)CC#N)CC[C@H]2C)c2cc[nH]c2n1	12%	6%	7%	4%	15%	0%	0%	0%	0%	0%	2%	0%	23%	0%	16%	11%	0%	0%	0%	0%
Cn1c(=O)c(F)c(Nc2ccc(I)cc2F)c2c(=O)n(OC[C@H](O)CO)cnc21	34%	22%	24%	33%	0%	14%	15%	13%	0%	0%	38%	1%	0%	0%	0%	0%	46%	14%	51%	29%
COc1ccc(Nc2nccc(N3CCC(NS(=O)(=O)c4ccc(NC(C)=O)cc4)C3)n2)cc1 (stereo not drawn) [GSK1379729]	9%	4%	12%	5%	0%	0%	17%	0%	11%	2%	20%	8%	0%	13%	12%	0%	35%	0%	0%	14%
COc1cc2ncn(-c3cc(OCc4ccncc4Br)c(C(N)=O)s3)c2cc1OC [GW854278]	11%	0%	15%	17%	34%	5%	10%	5%	11%	1%	5%	13%	0%	0%	0%	0%	15%	0%	14%	0%
